# Laboratory results published in PubChem BioAssay (EPA / NIEHS).
# Values joined by “and” are separate entries in the source; they are usually repeats but may differ in a detail not shown here. Identical values can stand only once. Inconclusive results are not listed. Active and inactive are the calls of the source. The calls were made as follows, unless noted: active = hit-call score of the fitted dose curve at least 0.9, where 1 is the maximum; inconclusive = response in the unintended direction; inactive = score below 0.9.
# Key:
# [1] = molecular target: Hepatocyte nuclear factor 4-alpha (Homo sapiens) (UniProt P41235); assay: ATG_HNF4a_TRANS: Attagene TRANS-FACTORIAL HepG2 Assay for human Hepatocyte Nuclear Factor 4 alpha (HNF4a) (AID 2282982); details: HepG2 HNF4a transactivation reporter, mRNA readout
# Sequence of Hepatocyte nuclear factor 4-alpha (Homo sapiens) (P41235 whole entry, looked up, the tested form may be a part): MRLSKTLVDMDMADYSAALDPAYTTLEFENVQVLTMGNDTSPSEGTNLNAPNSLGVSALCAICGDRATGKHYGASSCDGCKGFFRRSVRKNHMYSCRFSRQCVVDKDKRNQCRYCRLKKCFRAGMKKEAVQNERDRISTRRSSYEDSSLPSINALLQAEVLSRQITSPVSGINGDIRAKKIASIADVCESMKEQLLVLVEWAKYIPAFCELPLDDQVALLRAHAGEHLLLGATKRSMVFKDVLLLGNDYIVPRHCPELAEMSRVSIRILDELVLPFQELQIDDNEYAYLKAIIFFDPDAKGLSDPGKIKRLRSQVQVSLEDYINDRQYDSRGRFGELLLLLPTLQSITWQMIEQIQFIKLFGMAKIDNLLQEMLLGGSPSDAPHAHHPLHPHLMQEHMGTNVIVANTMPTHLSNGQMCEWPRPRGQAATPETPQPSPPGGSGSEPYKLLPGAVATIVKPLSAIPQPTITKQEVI
# Summary of the method: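 Cells used were human HepG2, transiently carrying GAL4-UAS reporter units read out against exogenous NR-GAL4 chimeras. Reporter transcript levels after 24 h dosing were quantified by fluorescent RT-PCR and capillary electrophoresis.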
# [2] = ATG_M_32_TRANS: Attagene TRANS-FACTORIAL HepG2 Assay for M32 Transcription Factor (Internal Marker) (AID 2282984); details: HepG2 Attagene TRANS M32 internal marker reporter
# Summary of the method: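 Human hepatoma HepG2, transient MRTU transfection, 24 h treatment. RNA → RT-PCR → fluorescent primer extension → HpaI digest (2 h, 37 C) → CE. Positive-direction fit vs DMSO.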
# [3] = molecular target: Nuclear receptor subfamily 4 group A member 2 (Homo sapiens) (UniProt P43354); assay: ATG_NURR1_TRANS: Attagene TRANS-FACTORIAL HepG2 Assay for human Nuclear Receptor Related Protein 1 (NURR1) (AID 2282985); details: HepG2 Attagene TRANS reporter, mRNA readout
# Sequence of Nuclear receptor subfamily 4 group A member 2 (Homo sapiens) (P43354 whole entry, looked up): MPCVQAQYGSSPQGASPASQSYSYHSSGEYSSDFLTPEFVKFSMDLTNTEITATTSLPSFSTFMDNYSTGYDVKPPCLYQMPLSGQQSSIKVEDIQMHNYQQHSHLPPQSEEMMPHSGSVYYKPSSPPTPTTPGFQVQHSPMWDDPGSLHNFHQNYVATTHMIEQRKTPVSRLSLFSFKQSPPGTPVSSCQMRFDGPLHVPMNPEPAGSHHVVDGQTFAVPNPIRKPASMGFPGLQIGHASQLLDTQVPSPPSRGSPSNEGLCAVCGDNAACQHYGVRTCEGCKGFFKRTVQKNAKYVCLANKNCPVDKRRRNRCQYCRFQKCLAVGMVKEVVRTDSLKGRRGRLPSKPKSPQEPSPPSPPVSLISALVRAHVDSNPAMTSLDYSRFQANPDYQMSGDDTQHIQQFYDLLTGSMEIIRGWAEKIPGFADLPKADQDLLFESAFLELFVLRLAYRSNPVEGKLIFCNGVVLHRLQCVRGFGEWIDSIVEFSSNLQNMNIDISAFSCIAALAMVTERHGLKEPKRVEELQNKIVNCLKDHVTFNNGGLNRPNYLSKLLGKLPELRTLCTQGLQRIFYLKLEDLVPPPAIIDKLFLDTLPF
# Summary of the method: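 After 24 h chemical dosing, total RNA from transiently transfected HepG2 cells was reverse-transcribed and reporter cDNA PCR-amplified, FAM-labelled and analysed by capillary electrophoresis. Activity fitted in positive direction, DMSO as negative control.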
# [4] = molecular target: Transcriptional activator Myb (Homo sapiens) (UniProt P10242); assay: ATG_Myb_CIS: Attagene CIS-FACTORIAL HepG2 Assay for human Myeloblastosis (Myb) Proto-Oncogene Transcription Factor (AID 2282986; active = hit-call score of the fitted dose curve at least 0.9, where 1 is the maximum; inactive = score below 0.9); details: HepG2 Attagene CIS-FACTORIAL Myb reporter transcription; actives raise or lower the signal
# Sequence of Transcriptional activator Myb (Homo sapiens) (P10242 whole entry, looked up): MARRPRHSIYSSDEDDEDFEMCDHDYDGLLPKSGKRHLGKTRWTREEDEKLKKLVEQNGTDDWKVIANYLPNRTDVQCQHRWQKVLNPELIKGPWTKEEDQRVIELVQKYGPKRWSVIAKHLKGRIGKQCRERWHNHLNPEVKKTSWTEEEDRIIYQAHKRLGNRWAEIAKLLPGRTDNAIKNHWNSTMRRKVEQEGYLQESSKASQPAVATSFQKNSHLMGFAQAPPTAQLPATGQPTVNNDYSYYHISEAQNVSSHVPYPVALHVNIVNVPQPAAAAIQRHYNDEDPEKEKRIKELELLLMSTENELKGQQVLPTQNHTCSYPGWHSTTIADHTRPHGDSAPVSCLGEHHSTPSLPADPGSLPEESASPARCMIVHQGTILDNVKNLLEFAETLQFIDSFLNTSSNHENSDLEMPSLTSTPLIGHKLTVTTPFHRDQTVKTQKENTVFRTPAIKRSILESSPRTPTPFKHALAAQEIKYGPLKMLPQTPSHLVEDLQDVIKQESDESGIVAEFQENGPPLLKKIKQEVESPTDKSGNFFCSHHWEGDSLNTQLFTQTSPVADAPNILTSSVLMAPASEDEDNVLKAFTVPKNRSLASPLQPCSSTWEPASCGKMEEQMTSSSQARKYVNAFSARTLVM
# Summary of the method: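 In this HepG2 transient-transfection format, cis-regulated reporter mRNA is quantified 24 h post-dosing by RT-PCR with capillary electrophoresis, fitted bidirectionally to DMSO baseline.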
# [5] = molecular target: Oxysterols receptor LXR-alpha (Homo sapiens) (UniProt Q13133); assay: ATG_LXRa_TRANS: Attagene TRANS-FACTORIAL HepG2 Assay for human Liver X Receptor alpha (LXRa) (AID 2282980); details: HepG2 Attagene TRANS reporter, LXRa transactivation
# Sequence of Oxysterols receptor LXR-alpha (Homo sapiens) (Q13133 whole entry, looked up, the tested form may be a part): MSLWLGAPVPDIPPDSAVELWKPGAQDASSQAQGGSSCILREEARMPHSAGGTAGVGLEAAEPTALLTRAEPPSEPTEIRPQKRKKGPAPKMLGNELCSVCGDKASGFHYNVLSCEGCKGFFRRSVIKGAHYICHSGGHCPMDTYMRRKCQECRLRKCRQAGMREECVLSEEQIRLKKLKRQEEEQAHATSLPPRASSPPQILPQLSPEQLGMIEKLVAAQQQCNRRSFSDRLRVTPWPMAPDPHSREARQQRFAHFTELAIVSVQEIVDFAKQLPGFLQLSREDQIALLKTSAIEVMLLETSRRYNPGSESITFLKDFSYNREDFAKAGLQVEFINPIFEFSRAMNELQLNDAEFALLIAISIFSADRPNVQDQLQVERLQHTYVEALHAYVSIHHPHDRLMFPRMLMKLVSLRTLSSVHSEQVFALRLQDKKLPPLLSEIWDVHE
# Summary of the method: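 HepG2 cells were transiently transfected with multiplexed reporter units driven by chimeric LXRa–GAL4 fusion proteins, then dosed for 24 h. Reporter mRNA was quantified by RT-PCR, fluorescent labelling and capillary electrophoresis; gain of signal fitted against DMSO baseline.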
# [6] = molecular target: Oxysterols receptor LXR-beta (Homo sapiens) (UniProt P55055); assay: ATG_LXRb_TRANS: Attagene TRANS-FACTORIAL HepG2 Assay for human Liver X Receptor beta (LXRb) (AID 2282981); details: HepG2 Attagene TRANS GAL4-LXRb reporter, mRNA
# Sequence of Oxysterols receptor LXR-beta (Homo sapiens) (P55055 whole entry, looked up, the tested form may be a part): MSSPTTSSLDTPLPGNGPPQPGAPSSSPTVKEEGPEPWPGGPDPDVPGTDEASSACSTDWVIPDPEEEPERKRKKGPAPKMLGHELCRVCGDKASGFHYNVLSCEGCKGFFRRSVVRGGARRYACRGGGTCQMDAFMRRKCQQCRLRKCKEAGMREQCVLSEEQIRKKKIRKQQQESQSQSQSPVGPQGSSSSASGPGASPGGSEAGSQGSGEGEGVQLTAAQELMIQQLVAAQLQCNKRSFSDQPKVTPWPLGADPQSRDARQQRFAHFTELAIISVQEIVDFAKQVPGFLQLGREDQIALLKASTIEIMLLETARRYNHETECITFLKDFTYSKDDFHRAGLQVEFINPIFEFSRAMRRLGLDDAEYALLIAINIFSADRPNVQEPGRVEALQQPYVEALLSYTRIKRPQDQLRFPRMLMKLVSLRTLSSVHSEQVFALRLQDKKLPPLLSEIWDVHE
# Summary of the method: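 In this TRANS format, exogenous chimeric NR-Gal4 protein activity, not endogenous factors, drives reporter expression in transfected human HepG2 cells. Exposure lasted 24 h; reporter mRNA was read by fluorescent capillary electrophoresis.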
# [7] = ATG_M_06_TRANS: Attagene TRANS-FACTORIAL HepG2 Assay for M06 Transcription Factor (Internal Marker) (AID 2282983); details: HepG2 Attagene TRANS M06 internal marker reporter
# Summary of the method: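 HepG2 cells transiently transfected with multiplexed GAL4-UAS reporter transcription units; after 24 h compound exposure, reporter mRNA measured by RT-PCR, FAM-labelled primer extension, HpaI digestion and capillary electrophoresis. Gain-of-signal fitted versus DMSO baseline; background control readout.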
# [8] = molecular target: Bile acid receptor (Homo sapiens) (UniProt Q96RI1); assay: ATG_FXR_TRANS: Attagene TRANS-FACTORIAL HepG2 Assay for Farnesoid X Receptor (FXR) (AID 2282979); details: HepG2 Attagene TRANS FXR-GAL4 reporter transcription;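 also: hits raise reporter mRNA above DMSO so AC50 marks FXR activation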
# Sequence of Bile acid receptor (Homo sapiens) (Q96RI1 whole entry, looked up, the tested form may be a part): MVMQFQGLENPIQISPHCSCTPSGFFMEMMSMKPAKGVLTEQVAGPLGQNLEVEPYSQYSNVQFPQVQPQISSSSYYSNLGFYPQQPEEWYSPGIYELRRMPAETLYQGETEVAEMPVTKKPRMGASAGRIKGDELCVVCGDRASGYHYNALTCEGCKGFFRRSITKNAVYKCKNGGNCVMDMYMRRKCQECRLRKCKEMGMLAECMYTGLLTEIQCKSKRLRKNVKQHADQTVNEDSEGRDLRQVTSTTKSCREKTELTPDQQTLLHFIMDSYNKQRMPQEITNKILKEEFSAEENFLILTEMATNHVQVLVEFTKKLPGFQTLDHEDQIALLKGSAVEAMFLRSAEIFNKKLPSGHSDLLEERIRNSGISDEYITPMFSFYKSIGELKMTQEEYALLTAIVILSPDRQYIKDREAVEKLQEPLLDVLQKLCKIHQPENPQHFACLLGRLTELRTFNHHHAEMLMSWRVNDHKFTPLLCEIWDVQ
# Summary of the method: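 HepG2 cells transiently transfected with reporter constructs in which a chimeric FXR-GAL4 protein drives a GAL4-UAS reporter; 24 h compound exposure. Reporter mRNA measured by RT-PCR, FAM labelling, HpaI digestion and capillary electrophoresis; gain-of-signal versus DMSO.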
# [9] = molecular target: Glucocorticoid receptor (Homo sapiens) (UniProt P04150); assay: ATG_GR_TRANS: Attagene TRANS-FACTORIAL HepG2 Assay for human Glucocorticoid Receptor (GR) (AID 2282978); details: HepG2 Attagene TRANS GR reporter, mRNA transcription;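 also: activators score as hits since higher reporter transcript over DMSO is fitted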
# Sequence of Glucocorticoid receptor (Homo sapiens) (P04150 whole entry, looked up, the tested form may be a part): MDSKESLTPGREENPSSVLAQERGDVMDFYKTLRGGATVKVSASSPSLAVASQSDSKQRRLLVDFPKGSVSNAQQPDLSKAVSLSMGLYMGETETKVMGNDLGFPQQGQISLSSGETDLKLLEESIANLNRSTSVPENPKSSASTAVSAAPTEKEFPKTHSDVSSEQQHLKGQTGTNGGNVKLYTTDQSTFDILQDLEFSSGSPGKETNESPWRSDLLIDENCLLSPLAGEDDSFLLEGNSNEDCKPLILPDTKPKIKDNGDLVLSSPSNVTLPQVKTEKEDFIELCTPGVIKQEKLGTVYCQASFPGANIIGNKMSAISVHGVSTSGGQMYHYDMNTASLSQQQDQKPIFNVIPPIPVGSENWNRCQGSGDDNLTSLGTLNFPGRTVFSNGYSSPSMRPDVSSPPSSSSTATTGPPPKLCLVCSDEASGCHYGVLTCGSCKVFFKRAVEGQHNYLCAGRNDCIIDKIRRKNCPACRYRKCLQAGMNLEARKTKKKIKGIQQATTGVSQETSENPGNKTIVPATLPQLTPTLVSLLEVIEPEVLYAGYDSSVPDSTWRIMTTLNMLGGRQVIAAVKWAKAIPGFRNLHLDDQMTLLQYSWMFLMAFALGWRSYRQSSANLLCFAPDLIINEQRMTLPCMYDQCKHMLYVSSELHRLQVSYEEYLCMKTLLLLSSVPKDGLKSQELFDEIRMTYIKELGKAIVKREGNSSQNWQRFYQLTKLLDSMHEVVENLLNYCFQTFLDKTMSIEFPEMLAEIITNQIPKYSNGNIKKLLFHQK
# Summary of the method: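 Exogenous NR-GAL4 fusion activity was assessed through induced GAL4-UAS reporter transcripts in transfected human HepG2 cells, quantified after 24 h by RT-PCR and fluorescent capillary electrophoresis with DMSO as baseline.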
structure (smiles),measurement,setting,value
CC[C@H](C)[C@@H](C(=O)O)n1sc2ccccc2c1=O,outcome,[1],inactive
same,outcome,[2],inactive
same,outcome,[3],inactive
same,outcome,[4],inactive
OC1CCCCC1,outcome,[5],inactive
same,outcome,[1],inactive
same,outcome,[7],inactive
same,outcome,[2],inactive
same,outcome,[4],inactive
CCCCCCCCCCCCCCCS(=O)(=O)Oc1ccccc1,outcome,[8],inactive
same,outcome,[6],inactive
same,outcome,[1],inactive
same,outcome,[7],inactive
CCCCC(CC)COC(=O)CCCCC(=O)OCc1ccccc1 (centres undefined),outcome,[6],inactive
same,outcome,[7],inactive
C[C@@H]1C[C@H]2[C@@H]3CCC4=CC(=O)C=C[C@]4(C)[C@@]3(F)[C@@H](O)C[C@]2(C)[C@@]1(O)C(=O)COP(=O)(O)O,outcome,[5],inactive
same,outcome,[6],inactive
same,outcome,[7],inactive
same,outcome,[2],inactive
same,outcome,[3],inactive
same,outcome,[4],inactive
Nc1cccc2c(N)cccc12,outcome,[9],inactive
same,outcome,[8],inactive
same,outcome,[6],inactive
same,outcome,[2],inactive
same,outcome,[3],inactive
same,outcome,[4],inactive
CCCCCCCCCCCCN1CCCC1=O,outcome,[9],inactive
same,outcome,[8],inactive
same,outcome,[6],inactive
same,outcome,[2],inactive
CCOC(=O)CC(O)(CC(=O)OCC)C(=O)OCC,outcome,[9],inactive
same,outcome,[5],inactive
same,outcome,[1],inactive
same,outcome,[7],inactive
same,outcome,[2],inactive
same,outcome,[4],inactive
Cc1oc(-c2ccccc2)nc1CCOc1ccc(C[C@H](Nc2ccccc2C(=O)c2ccccc2)C(=O)O)cc1,outcome,[9],inactive
same,outcome,[7],inactive
same,outcome,[2],inactive
same,AC50,[3],19.9 µM (active)
COCC(C)OCC(C)O (centres undefined),outcome,[8],inactive
same,outcome,[1],inactive
same,outcome,[7],inactive
COc1ccc([N+](=O)[O-])cc1N,outcome,[9],inactive
same,outcome,[1],inactive
same,outcome,[4],inactive
CC1=C(/C=C/C(C)=C/C=C/C(C)=C/C(=O)O)C(C)(C)CCC1,outcome,[9],inactive
same,outcome,[5],inactive
same,outcome,[6],inactive
same,outcome,[7],inactive
same,outcome,[2],inactive
same,AC50,[3],57.2 nM (active) and 278 nM (active)
same,outcome,[4],inactive
c1ccc2c(c1)Cc1ccccc1-2,outcome,[8],inactive
same,outcome,[7],inactive
CC#C[C@]1(O)CC[C@H]2[C@@H]3CCC4=CC(=O)CCC4=C3[C@@H](c3ccc(N(C)C)cc3)C[C@@]21C,outcome,[9],inactive
same,outcome,[8],inactive
same,outcome,[7],inactive
same,outcome,[2],inactive
same,outcome,[3],inactive
same,outcome,[4],inactive
